Data on 4 compounds can be found in PubChem BioAssay (NCATS).

“And” between values parts separate entries of the source, which are not always exact repeats. Identical values can stand only once. A number with no mark means an inactive call. Inconclusive results are not listed. The source made the active and inactive calls. Unless noted, the call rests on the fitted dose curve; in most records, active means well fitted curve in the direction sought with a large enough effect; inconclusive means small, poorly fitted or top-dose-only effect, or another doubt; inactive means no such curve, though single readings can be large; an effect the other way counts as inactive or inconclusive. Bounds are passed on as bounds.

A short description of test [1]: Confirmation and Secondary Assay for Modulators of Hemoglobin Beta Chain Splicing at IVS2 705 locus (AID 930).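 Further: HeLa cells stably expressing the EGFP-705 splicing reporter; % of control where 0% means no effect.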 To be noted: HeLa EGFP-705 splicing reporter, GFP fluorescence, 48 h; series mostly up to 46.1 µM. The method, boiled down:
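HeLa cells stably carrying EGFP interrupted by mutant beta-globin IVS2-705 intron (CMV-driven) were seeded at 500 cells/well, treated next day with compound for 2 days at 37C; corrected splicing restores EGFP, read as total peak GFP intensity per well.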

The target of test [2] is Ubiquitin carboxyl-terminal hydrolase 1 (Homo sapiens) (UniProt O94782). The experiment in a line: Inhibitors of USP1/UAF1: Pilot qHTS (AID 504865).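 Further: rhodamine fluorescence freed from ubiquitin-rhodamine substrate followed over time; top concentration of the series differs between compounds; on the % scale 0 is the no-effect control and ±100 the full control effect; nearly all actives have a fitted effect of over 35% in size.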 To be noted: purified USP1/UAF1, Ub-rhodamine cleavage fluorescence; series mostly up to 114 µM. The essentials: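 USP1/UAF1 complex at 1 nM preincubated 15 min at room temperature with compound, then Ub-Rho substrate added at 150 nM final. Fluorescence (480/540 nm) read kinetically in 50 mM HEPES pH 7.8, 0.5 mM EDTA, 1 mM TCEP, 0.1 mg/ml BSA, 0.01% Tween-20.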

Test [3] in a line: Counterscreen qHTS for small molecule stabilizers of the endoplasmic reticulum resident proteome: GLuc-NoTag assay (AID 1508627).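 Further: SH-SY5Y cells given compound then 100 nM thapsigargin to empty ER calcium; 0% = thapsigargin alone and -100% = DMSO vehicle control.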 The settings on record: Gaussia luciferase NoTag secretion counterscreen, luminescence, thapsigargin 100 nM for final 4 h; series mostly up to 76.4 µM. The essentials:
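Counterscreen line: SH-SY5Y-GLuc-NoTag cells, treated with compound 19 hr before a 4 hr, 100 nM thapsigargin calcium depletion. Secreted Gaussia luciferase in the medium was measured by luminescence after coelenterazine was added (0.07x final), with cells unlysed.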
A general note: The purpose of a counterscreen is to sort out artefacts and off-target activity.

Test [4] can be described thus: Cell Viability qHTS for small molecule stabilizers of the endoplasmic reticulum resident proteome (AID 1508629).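 Further: human SH-SY5Y neuroblastoma cells carrying the GLuc-SERCaMP reporter; compound exposure about 46 h in total before the viability read; on the % scale 0 is the no-effect control and ±100 the full control effect.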 To be noted: cell viability counter-screen, 100 nM thapsigargin for final 4 h.
A short description of test [5]: Confirmatory qHTS to identify inhibitors of SARS-CoV-2 cell entry (AID 1645844; calls by dose curve; further: potency means the concentration at half of the fitted maximal effect; nearly all actives have a fitted effect of over 45% in size). To be noted: SARS-CoV-2 pseudotyped particle cell entry, luciferase; series mostly up to 57.2 µM. The essentials: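 Luminescence entry read-out after 48 h: spike-pseudotyped MLV particles (Wuhan-Hu-1, 19-aa C-terminal truncation) added to compound-pretreated (1 h) HEK293-ACE2 cells; Data were normalised to bald PP and spike PP wells.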

The nature of test [6]: AP1 Signaling Pathway (AID 357; active means well fitted curve in either direction with a large enough effect, not every such curve was filed as active; further: on the % scale 0 is the no-effect control and ±100 the full control effect). The settings on record: ME-180 (cervical carcinoma) AP-1-bla reporter, EGF-induced, beta-lactamase ratio, 5 h; series mostly up to 38 µM. The essentials: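 AP-1-bla ME-180 cells with beta-lactamase reporter under AP-1 response element, stimulated with EC50 EGF; compounds titrated, 5 hours at 37 degrees Celsius. CCF4 read at 460/530 nm ratio; positive and negative modulators judged by AC50.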

Test [7] deals with Glucocorticoid receptor (Homo sapiens) (UniProt P04150). The experiment in a line: GR-EFC Redistribution (AID 451; calls by dose curve; further: potency means the concentration at half of the fitted maximal effect). To be noted: CHO-K1 GR-EFC translocation, beta-gal luminescence, 2 h. The method, boiled down:
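Translocation of GR-ED fusion to nuclear EA restores b-gal, read by luminescence after 1 h room-temperature detection. Engineered CHO-K1 biosensor cells, 1,000/well, exposed 2 h at 37 C to titrations up to 46 uM final.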

Test [8] deals with Mitogen-activated protein kinase 10 (Mus musculus) (UniProt Q61831). In words: JNK3 AlphaScreen Assay (AID 530; active means well fitted curve in either direction with a large enough effect, not every such curve was filed as active;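 further: kinase came from lysate of stimulated human HepG2 cells; signal reports phosphorylation of biotinylated GST-cJun 1-79 at Ser73 with 10 µM ATP; on the % scale 0 is the no-effect control and ±100 the full control effect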). The settings on record: JNK3 lysate, c-Jun phosphorylation; series mostly up to 57.1 µM. The method, boiled down:
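Kinase buffer: 20 mM Tris-HCl pH 7.6, 10 mM MgCl2, 1 mM DTT, 0.1 mM Na3VO4, 0.01% Tween-20; ATP 10 uM. Substrate biotin-GST-cJun(1-79), enzyme from activated HepG2 lysates. Detection by Ser73 phospho-antibody AlphaScreen.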
For orientation: Alpha assays give light when donor and acceptor beads are brought close together.

For test [9], the target named is 3',5'-cyclic-AMP phosphodiesterase 4B (Homo sapiens) (UniProt Q07343). The experiment in a line: qHTS Assay for Inhibitors of PDE-IV (AID 607; active means well fitted activation curve with a large enough effect in the main read-out, with a control signal flat, not every such curve was filed as active; further: % of control where 0% means no effect). To be noted: HEK293 ACTOne CNG channel cells, membrane potential fluorescence; series mostly up to 22.9 µM. The method, boiled down:
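HEK293 ACTOne cells with CNG channel (1000/well), endogenous PDE4; membrane potential dye, compounds up to 22.9 uM final. Fluorescence Ex 535/Em 590; RO 20-1724 (100 uM final) as reference.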

In test [10] the target is Guanine nucleotide-binding protein G(i) subunit alpha-1 (Homo sapiens) (UniProt P63096). In words: qHTS Assay for Inhibitors of RGS12 GoLoco Motif Activity (Green Fluorophore) (AID 879).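 Further: 0% = labeled peptide with Gαi1 and full inhibition = labeled peptide alone without protein; negative values mean loss of peptide binding seen as reduced polarization.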 The settings on record: Galphai1/FITC-RGS12 GoLoco peptide, fluorescence polarization; series mostly up to 57.1 µM. The method, boiled down:
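A drop in FITC polarization marked displacement of the FITC-tagged RGS12 GoLoco peptide (10 nM) from Gαi1 (50 nM). Compounds were incubated 10 min at room temperature in Tris pH 7.5 buffer containing 150 mM NaCl, 0.1 mM GDP and 0.05% NP40; unlabeled peptide titration served as control.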
Background: Quantitative high-throughput screening tests each substance at several concentrations.

The target of test [11] is Cytochrome P450 2D6 (Homo sapiens) (UniProt P10635). The experiment in a line: qHTS Assay for Inhibitors and Substrates of Cytochrome P450 2D6 (AID 891). Further: potency means the concentration at half of the fitted maximal effect; nearly all actives have a fitted effect of over 60% in size. To be noted: recombinant CYP2D6, luciferin-ME EGE luminescence; series mostly up to 57.1 µM. The method, boiled down: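 Luminescent read-out of luciferin formed by 5 nM human CYP2D6 demethylating 30 uM Luciferin-ME EGE (Km level) over 60 min at room temperature after NADPH regeneration addition. Data normalized to full inhibition by 1.43 uM quinidine.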

The nature of test [12]: qHTS Assay for Identification of Small Molecule Antagonists for NFkB Signaling Pathway (AID 895; active means well fitted inhibition curve with a large enough effect in the signal ratio, with a control signal flat, not every such curve was filed as active; the % refers to the signal ratio; further: on the % scale 0 is the no-effect control and ±100 the full control effect). To be noted: NFkB beta-lactamase reporter cells, FRET ratio 460/530; series mostly up to 38.3 µM. The method, boiled down: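 Beta-lactamase reporter read-out (460 and 530 nm emission ratio, 405 nm excitation, 2 hrs substrate loading RT) after 5 hr stimulation with 10 pM TNF alpha in compound-treated NFkB-bla ME-180 cells in low-serum medium.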

Test [13] is described as follows: qHTS Assay for Identification of Small Molecule Agonists for Thrombopoietin (TPO) Signaling Pathway (AID 917). Further: on the % scale 0 is the no-effect control and ±100 the full control effect. To be noted: TPO signaling pathway reporter cells, agonist qHTS; series mostly up to 38.5 µM. The method, boiled down:
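Stimulation at the TPO EC50 (26 pM final) was used to detect activators. Ba/F3 mouse cells bearing human TPO receptor and a luciferase reporter under the Glycoprotein IIb promoter were exposed to compounds for 24 hrs at 37 C.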

Test [14] has as its target Muscarinic acetylcholine receptor M1 (Rattus norvegicus) (UniProt P08482). In words: qHTS Assay for Antagonists of Acetylcholine Muscarinic M1 Receptor: Kinetic Measurement of Intracellular Calcium Response (AID 943). Further: potency means the concentration at half of the fitted maximal effect; nearly all actives have a fitted effect of over 75% in size. To be noted: M1-expressing cells, kinetic intracellular calcium fluorescence; series mostly up to 35.3 µM. The method, boiled down: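 Read-out: peak over basal Fluo-4 fluorescence, kinetic at 1 Hz for 4 min after EC80 carbachol (100 nM final). Rat M1-CHO cells, dye loaded 1 h at 37C, compound added 10 min before agonist.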

For test [15] the target is unchanged. The experiment in a line: qHTS Assay for Antagonists of Acetylcholine Muscarinic M1 Receptor: Measurement of IP-One Response (AID 944). Further: potency means the concentration at half of the fitted maximal effect; nearly all actives have a fitted effect of over 75% in size. To be noted: CHO-M1 cells, IP-One HTRF, antagonist mode; series mostly up to 46.1 µM. The method, boiled down: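 Read-out: HTRF competition between d2-IP1 and Eu-cryptate anti-IP1 antibody, emission 620 and 665 nm. Stimulus was carbachol, EC80 (200 nM), for 30 min in M1-CHO cells (rat receptor), after 10 min compound pre-treatment.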

Test [16] deals with Pyruvate kinase (Leishmania mexicana) (UniProt Q27686). In words: qHTS Validation Assay for Inhibitors of Leishmania Mexicana Pyruvate Kinase (AID 945).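 Further: 0% = DMSO only neutral control wells.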 To be noted: purified L. mexicana pyruvate kinase, enzyme activity, E451W mutant enzyme; series mostly up to 57.5 µM. The method, boiled down:
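LmPYK E451W 0.2 nM; 0.5 mM PEP, 0.1 mM ADP, 7 mM MgCl2, 50 mM KCl, imidazole pH 7.2, 0.01% Tween 20, 0.05% BSA; 1 h RT; PKLight luminescence; DMSO-normalized.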

The target of test [17] is Pyruvate kinase PKM (Homo sapiens) (UniProt P14618). In words: qHTS Assay for Activators of Human Muscle Pyruvate Kinase (AID 954; active means well fitted curve in the direction sought with a large enough effect, not every such curve was filed as active;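 further: 0% = uninhibited enzyme and -100% = no enzyme or full thiadiazolimine inhibition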). The settings on record: purified human muscle pyruvate kinase, luciferase-coupled luminescence, 1 h; series mostly up to 57.5 µM. The method, boiled down:
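Compound pinned into substrate mix (0.5 mM PEP, 0.1 mM ADP), then 0.1 nM PKM2 added; 1 h, RT. Stop/detection luciferase reagent added, luminescence read. Normalized to no-inhibition and no-enzyme or reference-inhibitor controls.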

The target of test [18] is Furin (Homo sapiens) (UniProt P09958). In words: Furin counterscreen qHTS for Zika virus inhibitors (AID 1347149).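 Further: purified recombinant full-length human furin enzyme at 5 nM; fluorescence gain from furin cutting a BOC-RVRR-AMC peptide substrate over 15 min; top concentration of the series differs between compounds; plate controls were no-inhibitor control for no effect and no-enzyme control for full effect; nearly all actives have a fitted effect of over 70% in size.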 To be noted: furin enzymatic counterscreen, fluorogenic substrate; series mostly up to 57.5 µM. The essentials:
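Counterscreen measures cleavage of 2 microM BOC-RVRR-AMC, below its ~15 microM Km, by 5 nM full-length human furin at pH 7.0 after a 15-min compound preincubation. Inhibition derives from the 15-min fluorescence increase at 37C.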

The nature of test [19]: Vero cells viability qHTS for Zika virus inhibitors (AID 1347167). Further: on the % scale 0 is the no-effect control and ±100 the full control effect. The settings on record: cytotoxicity counter-screen (Zika); series mostly up to 45.9 µM. The essentials: (§1)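 Luminescent ATP readout (CellTiter Glo) after 30 min at 37 degrees C gives viability; cells in DMEM + 4% FBS were treated 24 to 48 hours with compound, following overnight attachment.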
Test [20] can be described thus: HepG2 cells viability qHTS for Zika virus inhibitors (AID 1347168). Further: on the % scale 0 is the no-effect control and ±100 the full control effect. The settings on record: Zika counter-screen; series mostly up to 45.9 µM. The method, boiled down: as §1

Chain of Glucocorticoid receptor (Homo sapiens) (P04150 whole entry, looked up, the tested form may be a part): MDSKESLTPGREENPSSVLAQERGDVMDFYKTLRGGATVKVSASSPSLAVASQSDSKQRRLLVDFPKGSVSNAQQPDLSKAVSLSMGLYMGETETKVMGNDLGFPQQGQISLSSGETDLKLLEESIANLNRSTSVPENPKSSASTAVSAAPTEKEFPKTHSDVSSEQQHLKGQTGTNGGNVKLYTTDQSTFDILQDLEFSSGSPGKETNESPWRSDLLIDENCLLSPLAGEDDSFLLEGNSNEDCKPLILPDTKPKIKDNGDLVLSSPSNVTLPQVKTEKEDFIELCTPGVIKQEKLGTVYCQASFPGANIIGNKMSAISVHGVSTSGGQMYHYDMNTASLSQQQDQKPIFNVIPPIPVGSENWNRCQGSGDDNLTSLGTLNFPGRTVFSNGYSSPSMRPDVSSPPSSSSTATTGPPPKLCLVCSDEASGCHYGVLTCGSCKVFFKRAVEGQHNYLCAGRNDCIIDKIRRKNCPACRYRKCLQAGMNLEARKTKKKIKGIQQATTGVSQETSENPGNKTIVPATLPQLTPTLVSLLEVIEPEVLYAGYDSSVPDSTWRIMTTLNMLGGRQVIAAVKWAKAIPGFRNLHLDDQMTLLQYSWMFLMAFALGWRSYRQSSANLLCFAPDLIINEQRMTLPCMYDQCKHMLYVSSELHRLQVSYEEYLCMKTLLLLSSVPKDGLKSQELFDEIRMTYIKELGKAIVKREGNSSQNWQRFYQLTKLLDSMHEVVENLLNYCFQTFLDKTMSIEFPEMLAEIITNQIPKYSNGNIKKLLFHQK
Chain of Muscarinic acetylcholine receptor M1 (Rattus norvegicus) (P08482 whole entry, looked up): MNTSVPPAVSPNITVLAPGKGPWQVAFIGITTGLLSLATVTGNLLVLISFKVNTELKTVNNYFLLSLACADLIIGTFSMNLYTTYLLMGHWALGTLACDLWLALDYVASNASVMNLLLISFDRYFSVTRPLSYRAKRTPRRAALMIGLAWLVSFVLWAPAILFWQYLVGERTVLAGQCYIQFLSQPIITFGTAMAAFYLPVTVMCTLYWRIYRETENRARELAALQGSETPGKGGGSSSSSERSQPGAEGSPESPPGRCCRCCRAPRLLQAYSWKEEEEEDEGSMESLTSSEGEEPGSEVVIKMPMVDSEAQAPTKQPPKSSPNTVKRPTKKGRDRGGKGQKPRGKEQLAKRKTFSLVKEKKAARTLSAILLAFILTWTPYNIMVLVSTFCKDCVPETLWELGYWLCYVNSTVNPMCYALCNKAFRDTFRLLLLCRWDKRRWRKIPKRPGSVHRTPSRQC
Chain of 3',5'-cyclic-AMP phosphodiesterase 4B (Homo sapiens) (Q07343 whole entry, looked up): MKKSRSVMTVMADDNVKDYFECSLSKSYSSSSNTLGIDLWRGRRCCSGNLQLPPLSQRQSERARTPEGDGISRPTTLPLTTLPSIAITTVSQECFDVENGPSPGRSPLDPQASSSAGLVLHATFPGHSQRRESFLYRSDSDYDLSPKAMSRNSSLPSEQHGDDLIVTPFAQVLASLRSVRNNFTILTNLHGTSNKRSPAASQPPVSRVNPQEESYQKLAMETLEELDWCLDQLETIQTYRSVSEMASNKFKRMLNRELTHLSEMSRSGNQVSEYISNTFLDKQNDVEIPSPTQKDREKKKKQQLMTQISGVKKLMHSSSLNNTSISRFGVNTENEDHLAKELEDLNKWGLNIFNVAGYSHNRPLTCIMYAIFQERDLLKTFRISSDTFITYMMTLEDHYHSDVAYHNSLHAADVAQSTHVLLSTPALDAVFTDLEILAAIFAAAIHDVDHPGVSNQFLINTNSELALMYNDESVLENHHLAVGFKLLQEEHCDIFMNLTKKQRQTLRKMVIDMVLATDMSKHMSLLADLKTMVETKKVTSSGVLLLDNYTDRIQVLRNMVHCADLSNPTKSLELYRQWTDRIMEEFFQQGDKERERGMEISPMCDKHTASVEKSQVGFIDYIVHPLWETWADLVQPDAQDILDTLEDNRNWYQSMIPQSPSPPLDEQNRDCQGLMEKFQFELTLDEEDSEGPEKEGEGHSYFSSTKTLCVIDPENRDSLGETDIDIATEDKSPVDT
Chain of Guanine nucleotide-binding protein G(i) subunit alpha-1 (Homo sapiens) (P63096 whole entry, looked up): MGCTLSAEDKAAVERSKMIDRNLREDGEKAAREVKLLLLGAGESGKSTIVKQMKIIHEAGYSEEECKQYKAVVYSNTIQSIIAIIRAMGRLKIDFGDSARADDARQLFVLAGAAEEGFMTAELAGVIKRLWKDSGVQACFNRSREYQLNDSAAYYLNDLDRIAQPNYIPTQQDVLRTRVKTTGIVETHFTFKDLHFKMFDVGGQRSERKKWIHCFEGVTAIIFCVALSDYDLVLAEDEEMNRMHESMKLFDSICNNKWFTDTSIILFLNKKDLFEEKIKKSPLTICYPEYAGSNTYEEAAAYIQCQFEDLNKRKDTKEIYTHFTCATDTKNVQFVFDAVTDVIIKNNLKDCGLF
Chain of Pyruvate kinase PKM (Homo sapiens) (P14618 whole entry, looked up): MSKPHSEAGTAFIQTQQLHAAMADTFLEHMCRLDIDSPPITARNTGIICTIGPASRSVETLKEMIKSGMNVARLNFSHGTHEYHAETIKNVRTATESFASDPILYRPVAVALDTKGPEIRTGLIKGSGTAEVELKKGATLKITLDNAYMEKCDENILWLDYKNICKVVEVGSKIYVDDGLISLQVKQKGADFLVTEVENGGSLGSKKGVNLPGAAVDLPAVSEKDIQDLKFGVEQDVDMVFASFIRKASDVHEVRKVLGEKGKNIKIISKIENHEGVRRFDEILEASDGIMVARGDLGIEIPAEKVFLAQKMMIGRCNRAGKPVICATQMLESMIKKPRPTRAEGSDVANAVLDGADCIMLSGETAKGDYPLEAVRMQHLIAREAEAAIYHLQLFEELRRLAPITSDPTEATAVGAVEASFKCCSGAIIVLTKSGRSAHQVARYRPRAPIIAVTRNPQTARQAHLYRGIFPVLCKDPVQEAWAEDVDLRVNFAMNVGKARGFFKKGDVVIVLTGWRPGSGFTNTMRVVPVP
Chain of Cytochrome P450 2D6 (Homo sapiens) (P10635 whole entry, looked up): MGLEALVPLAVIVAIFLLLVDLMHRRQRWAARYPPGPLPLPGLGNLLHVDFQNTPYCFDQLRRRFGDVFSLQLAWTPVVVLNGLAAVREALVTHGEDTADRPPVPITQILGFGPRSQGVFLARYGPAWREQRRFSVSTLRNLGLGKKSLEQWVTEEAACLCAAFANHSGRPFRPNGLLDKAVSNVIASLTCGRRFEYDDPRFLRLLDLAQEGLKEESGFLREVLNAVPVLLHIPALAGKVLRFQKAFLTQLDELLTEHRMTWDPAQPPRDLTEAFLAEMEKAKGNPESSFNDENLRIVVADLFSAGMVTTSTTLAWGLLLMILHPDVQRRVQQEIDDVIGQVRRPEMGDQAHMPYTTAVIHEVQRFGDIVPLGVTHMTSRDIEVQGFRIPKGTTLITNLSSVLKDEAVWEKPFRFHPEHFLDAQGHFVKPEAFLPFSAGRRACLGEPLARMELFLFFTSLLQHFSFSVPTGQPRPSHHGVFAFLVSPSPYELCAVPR
Chain of Pyruvate kinase (Leishmania mexicana) (Q27686 2-499 E452W): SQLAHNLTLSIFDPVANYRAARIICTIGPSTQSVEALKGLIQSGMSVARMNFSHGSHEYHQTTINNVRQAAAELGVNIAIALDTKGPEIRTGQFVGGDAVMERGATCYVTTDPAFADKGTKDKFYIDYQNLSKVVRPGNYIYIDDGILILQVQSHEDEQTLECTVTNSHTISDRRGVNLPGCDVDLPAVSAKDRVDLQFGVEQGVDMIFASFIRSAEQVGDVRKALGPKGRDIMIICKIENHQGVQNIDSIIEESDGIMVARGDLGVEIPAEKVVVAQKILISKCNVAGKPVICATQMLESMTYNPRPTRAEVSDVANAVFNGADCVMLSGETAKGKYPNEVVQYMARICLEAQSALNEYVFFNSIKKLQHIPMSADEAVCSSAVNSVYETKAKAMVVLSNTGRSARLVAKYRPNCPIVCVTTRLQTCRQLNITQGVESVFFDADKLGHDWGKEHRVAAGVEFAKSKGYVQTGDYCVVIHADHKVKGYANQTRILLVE
Chain of Furin (Homo sapiens) (P09958 whole entry, looked up): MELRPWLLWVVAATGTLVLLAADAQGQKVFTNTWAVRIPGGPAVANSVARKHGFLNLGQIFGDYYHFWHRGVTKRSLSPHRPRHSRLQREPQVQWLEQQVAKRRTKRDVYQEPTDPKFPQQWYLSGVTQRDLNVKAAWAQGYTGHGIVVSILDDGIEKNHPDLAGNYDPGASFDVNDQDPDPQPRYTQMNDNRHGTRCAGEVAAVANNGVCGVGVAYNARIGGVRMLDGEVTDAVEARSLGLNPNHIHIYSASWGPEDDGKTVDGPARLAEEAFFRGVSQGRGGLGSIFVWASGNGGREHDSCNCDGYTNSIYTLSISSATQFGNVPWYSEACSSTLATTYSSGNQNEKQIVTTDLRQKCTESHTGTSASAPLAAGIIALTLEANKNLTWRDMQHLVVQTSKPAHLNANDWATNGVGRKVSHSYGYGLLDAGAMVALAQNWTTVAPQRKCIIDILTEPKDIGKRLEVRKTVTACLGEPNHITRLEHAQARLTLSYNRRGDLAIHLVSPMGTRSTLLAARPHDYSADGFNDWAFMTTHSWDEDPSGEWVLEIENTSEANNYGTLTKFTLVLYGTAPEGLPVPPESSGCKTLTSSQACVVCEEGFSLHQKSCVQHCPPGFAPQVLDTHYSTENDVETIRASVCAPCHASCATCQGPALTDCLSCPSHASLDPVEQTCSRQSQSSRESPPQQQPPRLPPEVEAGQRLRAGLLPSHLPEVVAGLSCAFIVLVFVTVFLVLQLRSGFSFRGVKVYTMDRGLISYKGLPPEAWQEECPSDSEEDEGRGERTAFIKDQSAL

Regarding `CC1CCCC(=O)CCC/C=C/c2cc(O)cc(O)c2C(=O)O1` (stereo not given), the compound was classed as inactive in [1]. Besides, in [2], the Potency result was “inactive”.

Regarding `C[C@H]1CCC/C=C/C2C[C@H](O)C[C@H]2[C@H](O)/C=C/C(=O)O1` (stereo not given in full), the Potency result in test [3] is “inactive”. Besides, in [4], the max response was 21.4%. In addition, the Potency in [5] was 0.857 µM (active).

`C[C@@]1(CO)[C@H](O)CC[C@@]2(C)[C@H]1CC[C@H]1C[C@@H]3C[C@@]12CC[C@]3(O)CO`: the result in [6] was inactive.

As for `C=CCN1CCC2(C)c3cc(O)ccc3C[C@H]1[C@H]2C`, the Potency in [7] is greater than 46 µM; in test [11] it was 7.94 µM (active) and 631 nM (active); in test [14], 14.1 µM (active); in [15], 17.8 µM (active) and 15.8 µM (active). In addition, the call in [8], in [10], in test [13], in [16] and in [17] was inactive. Also, the Potency result in [9], in test [12], in [18], in [19] and in test [20] was “inactive” in each case.
